Measurements taken from the supplement of paper PMC8285479.
Values joined by “and” are separate entries in the source; they are usually repeats but may differ in a detail not shown here. Equal values may be shown once. Where a name gives a salt, the structure may show the parent alone. ± gives the standard deviation of the averaged measurements. Over roughly 1,900 compounds, “normalised cell viability (NPI; 0 = phenylarsine oxide control, 1 = DMSO control)” has its median near 1; the lowest 2% begin near 0.039. The sample as a whole holds a higher share of the lowest values than the screen did.

System: NCI-H1944
Experiment: normalised cell viability (NPI; 0 = phenylarsine oxide control, 1 = DMSO control) (fraction of DMSO control); NCI-H1944 is a non-small cell lung cancer line; higher = more viable cells (less compound toxicity)
Details: 6 days
[1] = glucocorticoid arm: hydrocortisone 2.75 uM co-treatment, compound 1 µM
[2] = glucocorticoid arm: hydrocortisone 2.75 uM co-treatment, compound 5 µM
[3] = glucocorticoid arm: hydrocortisone 2.75 uM pre-treated 2 days and continued, compound 1 µM
[4] = glucocorticoid arm: hydrocortisone 2.75 uM pre-treated 2 days and continued, compound 5 µM
[5] = glucocorticoid arm: vehicle, compound 1 µM
[6] = glucocorticoid arm: vehicle, compound 5 µM
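Also: CTB read-out in 384-well plates, triplicate wells, NPI normalised per plate against 1 µM phenylarsine oxide (0) and 0.1% DMSO (1) controls.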

Nc1ncnc2c1ncn2[C@@H]1O[C@H](CO)[C@@H](O)[C@H]1O [Adenosine]
normalised cell viability [1]: 0.9973 ± 0.0046 | normalised cell viability [2]: 1.01 ± 0.01 | normalised cell viability [3]: 0.995 ± 0.015 | normalised cell viability [4]: 0.987 ± 0.019 | normalised cell viability [5]: 1 ± 0.015 | normalised cell viability [6]: 1.003 ± 0.0058

Nc1nc(Cl)nc2c1ncn2[C@H]1C[C@H](O)[C@@H](CO)O1 [Cladribine]
normalised cell viability [1]: 0.0575 ± 0.013 | normalised cell viability [2]: 0.0436 ± 0.0033 | normalised cell viability [3]: 0.169 ± 0.0085 | normalised cell viability [4]: 0.1867 ± 0.0011 | normalised cell viability [5]: 0.0131 ± 0.0023 | normalised cell viability [6]: 0.0121 ± 0.0031

Nc1ncn([C@H]2C[C@H](O)[C@@H](CO)O2)c(=O)n1 [Decitabine]
normalised cell viability [1]: 1.1 and 1.06 | normalised cell viability [3]: 1.08 and 1.05

Nc1nc(Cl)nc2c1ncn2[C@@H]1O[C@H](COP(=O)(O)OP(=O)(O)OP(=O)(O)O)[C@H](O)C1O (stereo partly specified) [2-Chloroadenosine triphosphate tetrasodium]
normalised cell viability [1]: 0.992 ± 0.0076 | normalised cell viability [2]: 0.818 ± 0.041 | normalised cell viability [3]: 0.988 ± 0.018 | normalised cell viability [4]: 0.917 ± 0.019 | normalised cell viability [5]: 0.987 ± 0.0044 | normalised cell viability [6]: 0.981 ± 0.0056

Nc1ncn([C@H]2C[C@H](O)[C@@H](CO)O2)c(=O)n1 [5-Aza-2'-deoxycytidine; Decitabine]
normalised cell viability [1]: 1.073 ± 0.0058 | normalised cell viability [2]: 1.15 ± 0.026 | normalised cell viability [3]: 1.07 ± 0.01 | normalised cell viability [4]: 1.1 ± 0.02 | normalised cell viability [5]: 0.204 ± 0.009 | normalised cell viability [6]: 0.22 ± 0.021

CN(C)CCOc1ccc(-c2nc(-c3ccncc3)c(-c3ccc4c(c3)CC/C4=N\O)[nH]2)cc1
normalised cell viability [1]: 1.103 ± 0.0058 | normalised cell viability [2]: 1.16 ± 0.032 | normalised cell viability [3]: 1.07 ± 0.011 | normalised cell viability [4]: 1.11 ± 0.021 | normalised cell viability [5]: 1.013 ± 0.0058 | normalised cell viability [6]: 1 ± 0.05

O=[N+]([O-])c1ccc(CSc2ncnc3c2ncn3[C@@H]2O[C@H](CO)[C@@H](O)[C@H]2O)cc1 [S-(4-Nitrobenzyl)-6-thioinosine]
normalised cell viability [1]: 0.9813 ± 0.0047 | normalised cell viability [2]: 0.968 ± 0.027 | normalised cell viability [3]: 0.987 ± 0.018 | normalised cell viability [4]: 0.996 ± 0.059 | normalised cell viability [5]: 0.9973 ± 0.0046 | normalised cell viability [6]: 0.9917 ± 0.0097

Nc1c(O)cc(O)cc1C=Cc1ccc(O)cc1 [Aminoresveratrol sulfate]
normalised cell viability [1]: 1 ± 0.015 | normalised cell viability [2]: 1.01 ± 0.02 | normalised cell viability [3]: 1.01 ± 0.015 | normalised cell viability [4]: 1.01 ± 0.014 | normalised cell viability [5]: 0.9937 ± 0.0027 | normalised cell viability [6]: 1.01 ± 0.012

CC(C)C(=O)Oc1ccc(CO)cc1[C@H](CCN(C(C)C)C(C)C)c1ccccc1 [Fesoterodine Fumarate]
normalised cell viability [1]: 1.002 ± 0.0076 | normalised cell viability [2]: 0.966 ± 0.019 | normalised cell viability [3]: 1 ± 0.025 | normalised cell viability [4]: 0.984 ± 0.04 | normalised cell viability [5]: 1.001 ± 0.009 | normalised cell viability [6]: 1 ± 0.016

NCCC1CCCC(CCN)N1 (stereo unspecified) [MDL 26,630 trihydrochloride]
normalised cell viability [1]: 0.9937 ± 0.0075 | normalised cell viability [2]: 0.981 ± 0.021 | normalised cell viability [3]: 0.9927 ± 0.0075 | normalised cell viability [4]: 1.04 ± 0.11 | normalised cell viability [5]: 0.9923 ± 0.0042 | normalised cell viability [6]: 1 ± 0.011

NC1(C(=O)O)CCCCC1 [1-Amino-1-cyclohexanecarboxylic acid hydrochloride]
normalised cell viability [1]: 0.998 ± 0.011 | normalised cell viability [2]: 0.9907 ± 0.0081 | normalised cell viability [3]: 0.9927 ± 0.0049 | normalised cell viability [4]: 0.991 ± 0.013 | normalised cell viability [5]: 0.9913 ± 0.009 | normalised cell viability [6]: 0.999 ± 0.011

N#C/C(=C/c1ccc(O)c(O)c1)C(=O)N1CCc2ccccc21 [Tyrphostin AG 528]
normalised cell viability [1]: 0.993 ± 0.0089 | normalised cell viability [2]: 0.987 ± 0.032 | normalised cell viability [3]: 1.02 ± 0.031 | normalised cell viability [4]: 0.9767 ± 0.0095 | normalised cell viability [5]: 1.003 ± 0.0058 | normalised cell viability [6]: 1.02 ± 0.01

NCCCCCC(=O)O [6-Aminohexanoic acid]
normalised cell viability [1]: 0.9763 ± 0.0095 | normalised cell viability [2]: 0.972 ± 0.022 | normalised cell viability [3]: 1 ± 0.011 | normalised cell viability [4]: 0.971 ± 0.041 | normalised cell viability [5]: 0.99 ± 0.019 | normalised cell viability [6]: 0.9787 ± 0.0067

NCCCCC(=O)O [5-Aminovaleric acid hydrochloride]
normalised cell viability [1]: 0.9807 ± 0.0096 | normalised cell viability [2]: 0.99533 ± 0.00058 | normalised cell viability [3]: 0.9797 ± 0.0035 | normalised cell viability [4]: 0.9945 ± 0.00071 | normalised cell viability [5]: 0.992 ± 0.0066 | normalised cell viability [6]: 0.9927 ± 0.0032

NCC(=O)CCC(=O)O [Aminolevulinic acid hydrochloride; Aminolevulinic acid]
normalised cell viability [1]: 1.04 ± 0.021 | normalised cell viability [2]: 0.0671 ± 0.0064 | normalised cell viability [3]: 1.023 ± 0.0058 | normalised cell viability [4]: 0.486 ± 0.037 | normalised cell viability [5]: 1.001 ± 0.0081 | normalised cell viability [6]: 0.00332 ± 0.0013

[Cl-].[Li+] [Lithium Chloride]
normalised cell viability [1]: 1.007 ± 0.0058 | normalised cell viability [2]: 0.998 ± 0.013 | normalised cell viability [3]: 1.01 ± 0.013 | normalised cell viability [4]: 1.01 ± 0.018 | normalised cell viability [5]: 1.01 | normalised cell viability [6]: 1.002 ± 0.0072

C[C@]12CC[C@@H]3c4ccc(O)cc4CC[C@H]3[C@@H]1CC[C@@H]2O [beta-Estradiol]
normalised cell viability [1]: 0.9927 ± 0.005 | normalised cell viability [2]: 0.954 ± 0.022 | normalised cell viability [3]: 0.9937 ± 0.0055 | normalised cell viability [4]: 0.962 ± 0.028 | normalised cell viability [5]: 0.9753 ± 0.0031 | normalised cell viability [6]: 0.9807 ± 0.0032

C[C@]12CC[C@@H]3c4ccc(O)cc4CC[C@H]3[C@@H]1C[C@@H](O)[C@@H]2O [Estriol]
normalised cell viability [1]: 1.02 ± 0.011 | normalised cell viability [2]: 1.01 ± 0.014 | normalised cell viability [3]: 1.01 ± 0.01 | normalised cell viability [4]: 1.02 ± 0.021 | normalised cell viability [5]: 1.007 ± 0.0058 | normalised cell viability [6]: 1.01 ± 0.011

CNC(=O)[C@H]1O[C@@H](n2cnc3c(NCc4ccc(N)cc4)ncnc32)[C@H](O)[C@@H]1O
normalised cell viability [1]: 1.01 ± 0.012 | normalised cell viability [2]: 0.9953 ± 0.0081 | normalised cell viability [3]: 0.997 ± 0.003 | normalised cell viability [4]: 1 | normalised cell viability [5]: 0.9873 ± 0.0091 | normalised cell viability [6]: 1.001 ± 0.0085

C[C@@H](Oc1ccc(Oc2cnc3ccc(Cl)cc3n2)cc1)C(=O)O
normalised cell viability [1]: 1.004 ± 0.0098 | normalised cell viability [2]: 0.88 ± 0.023 | normalised cell viability [3]: 0.858 ± 0.29 | normalised cell viability [4]: 1.05 ± 0.015 | normalised cell viability [5]: 1.027 ± 0.0058 | normalised cell viability [6]: 0.522 ± 0.054

CNCC[C@@H](Oc1ccc(C(F)(F)F)cc1)c1ccccc1 [R-(-)-Fluoxetine hydrochloride]
normalised cell viability [1]: 0.999 ± 0.011 | normalised cell viability [2]: 0.92 ± 0.014 | normalised cell viability [3]: 1.013 ± 0.0058 | normalised cell viability [4]: 1.02 ± 0.029 | normalised cell viability [5]: 0.995 ± 0.0036 | normalised cell viability [6]: 0.9947 ± 0.005

N#Cc1ccc2[nH]c(O)c(-c3ccc(CN4CCOCC4)cn3)c2c1
normalised cell viability [1]: 1.11 ± 0.021 | normalised cell viability [2]: 1.24 ± 0.021 | normalised cell viability [3]: 1.053 ± 0.0058 | normalised cell viability [4]: 1.11 ± 0.023 | normalised cell viability [5]: 1.02 ± 0.011 | normalised cell viability [6]: 1.05 ± 0.015

CN1CC2c3ccccc3Oc3ccc(Cl)cc3C2C1 (stereo unspecified) [Asenapine]
normalised cell viability [1]: 1.002 ± 0.0072 | normalised cell viability [2]: 1.02 ± 0.024 | normalised cell viability [3]: 1.01 ± 0.011 | normalised cell viability [4]: 1.01 ± 0.028 | normalised cell viability [5]: 0.995 ± 0.0087 | normalised cell viability [6]: 1 ± 0.0092

CN(C)CCC(c1ccc(Br)cc1)c1ccccn1 (racemic) [(±)-Brompheniramine maleate]
normalised cell viability [1]: 1.001 ± 0.0081 | normalised cell viability [2]: 1.03 ± 0.017 | normalised cell viability [3]: 1.013 ± 0.0058 | normalised cell viability [4]: 1.04 ± 0.014 | normalised cell viability [5]: 1.013 ± 0.0058 | normalised cell viability [6]: 1.02 ± 0.01

CC(C)C[C@H](NP(=O)(O)O[C@H]1O[C@H](C)[C@@H](O)[C@H](O)[C@@H]1O)C(=O)N[C@@H](Cc1c[nH]c2ccccc12)C(=O)O [Phosphoramidon disodium]
normalised cell viability [1]: 0.9937 ± 0.0061 | normalised cell viability [2]: 1.01 ± 0.02 | normalised cell viability [3]: 1.01 ± 0.016 | normalised cell viability [4]: 0.999 ± 0.011 | normalised cell viability [5]: 0.991 ± 0.0044 | normalised cell viability [6]: 0.9847 ± 0.0081
